Measurements: the supplement of paper PMC4237247

These molecules were tested on HeLa (assay: percent cells in G2/M phase; higher = more G2/M arrest). Conditions: 10 µM; 20 h; hit class: G1-phase inhibitor.
Protocol: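 HTS of 79,827 drug-like compounds at 10 uM. HeLa cells in 384-well plates were treated for 20 h, fixed, stained with Vybrant DyeCycle Green and scanned on an Acumen eX3 cytometer to give per-well cell cycle profiles (% cells in each phase). The plate Z' was 0.51. Only hits are listed: G1 hits >4 SD and S hits >5 SD from the mean.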

Structure (SMILES)	percent cells in G2/M phase [%]
O=[N+]([O-])c1ccc(NCCO)c2ncccc12	23.7
C[C@@H]1C[C@@H]([C@H](O)CC2CC(=O)NC(=O)C2)C(=O)[C@@H](C)C1 [Cycloheximide]	11.8
C[C@@H]1O[C@@H](O[C@H]2C[C@@H](O)[C@]3(CO)[C@H]4[C@H](O)C[C@]5(C)[C@@H](C6=CC(=O)OC6)CC[C@]5(O)[C@@H]4CC[C@]3(O)C2)[C@H](O)[C@H](O)[C@H]1O	12.2
C[C@@]12C(=O)OC(=O)[C@]1(C)[C@H]1CC[C@@H]2O1	12
CNc1ccc2oc(C[C@H]3O[C@@]4(CC[C@H]3C)O[C@H]([C@H](C)C(=O)c3ccc[nH]3)[C@H](C)C[C@H]4C)nc2c1C(=O)O	5.98
C/C=C(/C)C(=O)O[C@H]1C(C)=C2[C@H]([C@@H]1OC(=O)CCCCCCC)[C@@](C)(OC(C)=O)C[C@H](OC(=O)CCC)[C@@]1(O)[C@H]2OC(=O)[C@@]1(C)O	9.52
CNC1CC2OC(C)(C1OC)n1c3ccccc3c3c4c(c5c6ccccc6n2c5c31)C(=O)NC4 (centres undefined)	3.24
CC(C)(C)c1cc(C=C(C#N)C#N)cc(C(C)(C)C)c1O	12.3
C/C(=C\c1ccc(Cl)cc1)[N+](=O)[O-]	2.17
